The record followed here is PubChem BioAssay (NCI).

The panel holds about 83,000 compounds, 20% with a hit somewhere; the sample as a whole holds those more often.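 Plates (96-well) were seeded with cells, treated with compound at one concentration, and incubated for 48 hours before percent growth was determined.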 Unmarked numbers belong to inactive results. Activity calls are given as the source filed them.

The experiment concerns A498 renal. As to the kind of experiment: NCI-60 one-dose screen, 48 h (100 = growth as untreated, 0 = no growth, -100 = all killed). Particulars: 10 µM unless noted. As to the method: Growth inhibition of the A498 human tumor cell line is measured as a screen for anti-cancer activity. Cells are grown in 96 well plates and exposed to the test compound for 48 hours. Compounds are tested at a single concentration, which is 10^-5 M for most compounds. The reported endpoint is percent growth (GI% or GIPRCNT), where numbers from 0 - 100% represent growth inhibition, and numbers from -100% - 0 represent cell death. For example, a value of 40 represents 60% growth inhibition. A value of 0 means no net growth occurred over the course of the experiment. A value of -40 indicates 40% of cells at the beginning of the experiment died by the end of the experiment. A value of -100 means all cells are dead at the end of the experiment.
NCI-60 Human Tumor Cell Lines Screen was performed using the standard one-dose NCI protocol, which is described in more detail at https://dtp.cancer.gov/discovery_development/nci-60/default.htm.
Compounds with GIPRCNT values below 10 were considered active. Activity score was based on GIPRCNT using the following formula: […]
Score is 0 for GIPRCNT values of 100 or above, 50 for GIPRCNT values of 0, and 100 for GIPRCNT values of -100.
With `COc1cc(CNC(=O)CSc2nc3ccccc3c(=O)n2Cc2cc(OC)c(OC)c(OC)c2)cc(OC)c1OC`, the growth is 88.4%.

Turning to `c1ccn2nnnc2c1`, the growth was 101%.

In the case of `CCn1cc(C(=O)O)c(=O)c2cc(F)c(N3CCN(S(=O)(=O)c4ccc(Cl)cc4Cl)CC3)cc21`, the growth was -0.0481% (active).

Consider `COc1ccc(-c2nc(-c3nc4ccc(F)cc4[nH]3)cc3c2[nH]c2ccccc23)cc1`, for which the growth was 26.4%.

Regarding `COc1ccc(/C=C/C(=O)c2cccc(B(O)O)c2)cc1O`, the growth was 52.1%.

Consider `Clc1nc2ccccc2nc1CI`, for which the growth is 120%.

Take `O=C(/C=C/CN1CCOCC1)Nc1cc2c(Nc3ccc(F)c(Cl)c3F)ncnc2cc1OCCOC(F)F`: the growth is -5.14% (active).

Consider `CS(=O)(=O)N(c1cc(-c2ccc3ncnc(Nc4cccc(Cl)c4)c3c2)cnc1Cl)S(C)(=O)=O`, for which the growth is -28% (active).

For the compound `CC(C(=O)n1cc(-c2ccccc2)c(-c2ccccc2)c1)c1ccccc1` (stereo not given), the growth is 99.8%.

For `COc1ccc2c(c1)C=CC(C#N)N2C(=O)c1ccccc1` (stereo not given), the growth was -5.22% (active).

As to `CC(=O)/C=C/c1cc2cc(Cl)ccc2[nH]c1=O`, the growth is 90.2%.

Regarding `CCN(Cc1ccccc1)c1ccc(SC#N)cc1`, the growth was 86.9%.

Consider `COc1ccc(/C=C/c2nc(N3CCOCC3)c3nc(Cl)c(Cl)cc3n2)cc1OC`, for which the growth is 93.7%.

For `O=Nc1c(-c2c(O)[nH]c3ccc([N+](=O)[O-])cc23)[nH]c2ccc(O)cc12`, the growth was -24.5% (active).

Turning to `O=c1cc(C2NCCc3c2[nH]c2ccccc32)c2c(ccc3ccccc32)o1` (stereo not given), the growth was 46.3%.

As for `C=CCn1c(C)nc2ccc(Nc3nc(Nc4ccc(F)cc4)nc4ccccc34)cc21`, the growth was 59.9%.

Regarding `CCNC(=O)CCCCC(=O)c1c(C)[nH]c(/C=C2\N=C(c3ccc[nH]3)C=C2OC)c1C`, the growth was 95.8%.

`Cc1cc(C(=O)O)c(N)c(C)n1`: the growth is 101%.

In the case of `COc1cc2nc(Cl)nc(NCCO)c2cc1OC`, the growth was 79.7%.

Turning to `CN1C(=O)[C@H]2c3c1cccc3[C@@]13NC(=O)O[C@H]1[C@H](CCC3(C)C)C2(C)C`, the growth was 107%.

In the case of `COc1ccc(/C=C2\C(=O)N(C(=O)c3csc(NC(C)=O)n3)N=C2C)cc1`, the growth is 121%.

For `COc1cc(NC(=O)CCl)ccc(=O)c1`, the growth was 85.7%.

For `NC(=O)NC(=O)/C=C/C(=O)OCCCl`, the growth was 103%.

On to `Cc1cc2c(c(=O)o1)C(c1ccc(OC(=O)N3CCOCC3)cc1)C(C#N)=C(N)O2` (stereo not given), for which the growth is 106%.

Take `O=C(Nc1ccc(F)c(Cl)c1)c1n[nH]c(=O)c2ccccc12`: the growth is 103%.

Regarding `O=S(=O)(O)CCl`, the growth was 111%.

On to `CN(C)C1CCC(NC2=CC(=O)C=CC2=O)CC1` (stereo not given), for which the growth was 122%.

Consider `NC(=O)c1c(NC(=O)c2ccc3c(c2)OCO3)sc2c1CCC(=O)C2`, for which the growth was -3.77% (active).

In the case of `CC(=O)OC[Si](C)(C)c1ccccc1`, the growth was 103%.

On to `COc1ccc(Cl)cc1NC(N)=S`, for which the growth is 95.9%.

With `COc1ccc(-c2nc(-c3ccccc3)c(-c3ccccc3)n2C2CC2)cc1OC1CCCCC1`, the growth is 63.7%.

`CC(C)C[C@H](NC(=O)[C@H](Cc1ccccc1)n1ccc(N2CCCCC2)cc1=O)B(O)O`: the growth was -24.6% (active).

Consider `O=C(NCCc1c[nH]c2ccccc12)C1Cc2ccccc2CN1C(=O)c1ccco1` (stereo not given), for which the growth was 107%.

Regarding `CC(=O)N1Cc2ccccc2C(C)Cc2cc(Cl)ccc21` (stereo not given), the growth was 75.7%.

For the compound `C=C1C(=O)O[C@H]2[C@H]1CC/C(Cn1cc(-c3ccsc3)nn1)=C\CC[C@@]1(C)O[C@@H]21`, the growth is -4.99% (active).

Take `C=CCOc1ccc(/C(O)=C2\C(=O)C(=O)N(c3nccs3)C2c2ccccc2F)cc1` (stereo not given): the growth was 73.8%.

On to `CCCCC(N)(C(=O)O)C1CCCC1` (stereo not given), for which the growth is 82.4%.

With `O=C(CNC(=O)c1cccc2ccccc12)Nc1ccccc1Oc1ccccc1`, the growth is -14.9% (active).

On to `O=c1[nH]c2ccccc2cc1-c1nnc(Cc2ccccc2)o1`, for which the growth was 106%.

`O=C1CCC/C=C\C[C@H]2C=CC(=O)/C2=C/C[C@H](C/C=C\CC(F)(F)F)O1`: the growth is -75.2% (active).
